Test results taken from PubChem BioAssay (EPA / NIEHS).
Results filed as inconclusive are left out. Some compounds were tested as several samples or in several runs, with calls that do not always agree. The source made the active and inactive calls. How the source made its calls: active means hit-call score of the fitted dose curve at least 0.9, where 1 is the maximum; inconclusive means response in the unintended direction; inactive means score below 0.9.

Target: Cellular tumor antigen p53 (Homo sapiens) (UniProt P04637)
Assay: TOX21_p53_BLA_p4_ratio: Tox21 HCT-116 p53 Agonism Beta-lactamase Assay, Ratio, Phase 4 (AID 2283601)
Text: TOX21_p53_BLA_p4 is a cell-based, single-readout assay that uses HCT116, a human intestinal cell line, […] in a 1536-well plate.TOX21_p53_BLA_p4_ratio is an assay readout measuring reporter gene via receptor activity and designed using inducible reporter (beta lactamase induction) detected with GAL4 b-lactamase reporter gene. The signal is derived from the ratio of cleaved (ch2) to uncleaved (ch1)reporter gene substrate used as the measure of target activity.Data from the assay component TOX21_p53_BLA_p4_ratio was analyzed into 1 assay endpoint. This assay endpoint, TOX21_p53_BLA_p4_ratio, was analyzed in the positive analysis fitting direction relative to DMSO as the negative control and baseline of activity. Using a type of inducible reporter, gain-of-signal activity can be used to understand changes in the reporter gene as they relate to the gene TP53. Furthermore, this assay endpoint can be referred to as a primary readout, because this assay has produced multiple assay endpoints where this ratio serves a reporter gene function to understand target activity. To generalize the intended target to other relatable targets, this assay endpoint is annotated to the DNA binding intended target family, where the subfamily is tumor suppressor.
Thawing Method: Place 14 mL of pre-warmed thaw medium into a 15 mL of conical tub. Remove the vial of cells to be thawed from liquid nitrogen and thaw rapidly by placing at 37C in a water bath with gentle agitation for 1-2 minutes. Decontaminate the vial by wiping with 70% ethanol before opening in a biological safety cabinet. Transfer the vial contents drop-wise into 14 mL of thaw medium in a sterile 15-mL conical tub. Centrifuge cells at 900 rpm for 4 minutes and resuspend in thaw medium. Transfer contents to the T75 tissue culture flask containing Thaw Medium and place flask in a humidified 37C/5% CO2 incubator. Switch to growth medium at first passage.Propagation Method: Aspirate medium, rinse once in DPBS, add 0.25% Trypsin/EDTA and swirl to coat the cell evenly. Add an equal volume of Growth Medium to inactivate Trypsin after 2-3 minutes incubation at 37C. Centrifuge cells at 900 rpm for 4 minutes and resuspend in growth medium. Cell should be passage or fed at least twice a week.Assay Protocol: Harvest cells from culture in growth medium and resuspend in assay medium. 2.2 Dispense 4000 cells/5 uL/well into 1536-well black/clear bottom plates using a Multidrop dispenser. After the cells were incubated at 37C for 5 hours, 23 nL of compounds dissolved in DMSO were transferred to the assay plate by a PinTool resulting in a 217-fold dilution. Incubate the plates for 16 hours at 37C, 5% CO2. Add 1 uL of 6X LiveBLAzer FRET B/G (CCF4-AM) Substrate Mixture to each well using a BioRAPTR dispenser and incubate the plates at room temperature for 2 hours. Measure fluorescence intensity at 460 and 530 nm emission and 405 nm excitation by an Envision detector. Data is expressed as the ratio of 460nm/530nm emissions. Add 4 uL of Cell-titer Glo to each well using BioRAPTR and incubate the plates at room temperature for 2 hours. Measure fluorescence intensity by a VewLux plate reader.

Cellular tumor antigen p53 (Homo sapiens), sequence (P04637 whole entry, looked up): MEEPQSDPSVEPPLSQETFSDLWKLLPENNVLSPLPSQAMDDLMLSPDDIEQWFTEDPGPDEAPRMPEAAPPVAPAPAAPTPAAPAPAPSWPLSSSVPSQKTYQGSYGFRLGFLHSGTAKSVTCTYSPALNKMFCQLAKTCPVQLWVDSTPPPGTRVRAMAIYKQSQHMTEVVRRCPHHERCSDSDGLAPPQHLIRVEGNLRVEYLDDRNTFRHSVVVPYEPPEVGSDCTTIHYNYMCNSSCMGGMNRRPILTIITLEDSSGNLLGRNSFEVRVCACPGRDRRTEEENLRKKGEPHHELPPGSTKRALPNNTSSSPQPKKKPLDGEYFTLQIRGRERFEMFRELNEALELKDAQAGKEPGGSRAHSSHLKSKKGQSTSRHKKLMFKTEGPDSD

How did the outcome turn out when `O=C(Cl)c1ccc(C(=O)Cl)cc1` was run?
Its outcome is “inactive”.

How did the outcome turn out when `O=C1CCCCCCCCCCCN1` was run?
The outcome was “inactive”.

With `CC(C)=CCl` as the compound, how does the outcome read?
The outcome was “inactive”.

With `Cc1c(C(=O)c2c[nH]n(C)c2=O)ccc(S(C)(=O)=O)c1C1=NOCC1` as the compound, how does the outcome read?
The outcome was “inactive”.

For `CCCCc1ccc(Cl)cc1`, which outcome is on record?
Its outcome is “inactive”.

How did the outcome turn out when `CC(=O)CCC=C(C)C` was run?
The outcome was “inactive”.

For `CC(=O)OCCc1ccccc1`, which outcome is on record?
Its outcome is “inactive”.

How did the outcome turn out when `Oc1ccccc1Cc1ccccc1O` was run?
The outcome was “inactive”.

With `CCCCNC(=S)NCCCC` as the compound, how does the outcome read?
Its outcome is “inactive”.

How did the outcome turn out when `CCCCNS(=O)(=O)c1ccccc1` was run?
The outcome was “inactive”.

With `CC(CC=O)CC(C)(C)C` (stereo not given) as the compound, how does the outcome read?
The outcome was “inactive”.

Which outcome does the source give for `CCCCNS(=O)(=O)c1ccc(C)cc1` here?
Its outcome is “inactive”.

With `CC(C)(CO)COC(=O)C(C)(C)CO` as the compound, how does the outcome read?
Its outcome is “inactive”.

How did the outcome turn out when `CC(C)(c1ccccc1)c1ccc(Nc2ccc(C(C)(C)c3ccccc3)cc2)cc1` was run?
Its outcome is “inactive”.

`CCC1COC(=O)O1` (stereo not given) was tested. Which outcome did it give?
Its outcome is “inactive”.

How did the outcome turn out when `CC(=O)C(C)C` was run?
Its outcome is “inactive”.

How did the outcome turn out when `N=C1C=CC(=C(c2ccc(N)cc2)c2ccc(N)cc2)C=C1` was run?
The outcome was “inactive”.

With `Nc1ncnc2nc[nH]c12` as the compound, how does the outcome read?
The outcome was “inactive”.

With `N#CC1(N)CCCCC1` as the compound, how does the outcome read?
Its outcome is “inactive”.

With `O=C(Oc1ccccc1)c1ccccc1C(=O)Oc1ccccc1` as the compound, how does the outcome read?
Its outcome is “inactive”.

`c1ccc2c(c1)[nH]c1ccccc12` was tested. Which outcome did it give?
The outcome was “inactive”.

For `CC(C)OC(=O)c1ccccc1`, which outcome is on record?
The outcome was “inactive”.

How did the outcome turn out when `C=C(C)C(=O)OCC(O)COc1ccc(C(C)(C)c2ccc(OCC(O)COC(=O)C(=C)C)cc2)cc1` (stereo not given) was run?
Its outcome is “inactive”.

How did the outcome turn out when `CC/C=C\CCOC(=O)c1ccccc1O` was run?
The outcome was “inactive”.

How did the outcome turn out when `COC(=O)c1ccccc1C` was run?
The outcome was “inactive”.

`NNS(=O)(=O)c1ccc(Oc2ccc(S(=O)(=O)NN)cc2)cc1` was tested. Which outcome did it give?
Its outcome is “inactive”.

For `CC12CCC(CC1)C(C)(C)O2`, which outcome is on record?
The outcome was “inactive”.

For `CC(CCC(=O)O)(c1ccc(O)cc1)c1ccc(O)cc1`, which outcome is on record?
The outcome was “inactive”.

Which outcome does the source give for `CN(C)Cc1cc(CN(C)C)c(O)c(CN(C)C)c1` here?
The outcome was “inactive”.

For `C=C[C@@]1(C)CC(=O)[C@]2(O)[C@@]3(C)[C@@H](O)CCC(C)(C)[C@@H]3[C@H](O)[C@H](OC(C)=O)[C@@]2(C)O1`, which outcome is on record?
Its outcome is “inactive”.

With `CC(C)c1cc(C(C)C)cc(C(C)C)c1` as the compound, how does the outcome read?
The outcome was “inactive”.

For `CC(=O)OC(C)c1ccccc1` (stereo not given), which outcome is on record?
The outcome was “inactive”.

`Nc1ccc(C(=O)O)cc1` was tested. Which outcome did it give?
The outcome was “inactive”.

Which outcome does the source give for `C[Si]1(C)O[Si](C)(C)O[Si](C)(C)O[Si](C)(C)O[Si](C)(C)O1` here?
Its outcome is “inactive”.

For `CC1(C)[C@@H]2CC[C@@]1(C)C(=O)C2`, which outcome is on record?
The outcome was “inactive”.

With `O=C(O)C1CCC(C(=O)O)CC1` (stereo not given) as the compound, how does the AC50 read?
The AC50 was 85.8 µM (active).

Which AC50 does the source give for `CCCCCCCOC(=O)c1ccc(O)cc1` here?
The AC50 was 68.3 µM (active).

What about the outcome of the same compound?
The outcome was “inactive”.

`CCCCCCCCCCCCCCCCCCOS(=O)(=O)O` was tested. Which outcome did it give?
The outcome was “inactive”.

For `CCCCCCCC(=O)OCC(COC(=O)CCCCCCC)OC(=O)CCCCCCC`, which outcome is on record?
The outcome was “inactive”.
